Among the data in PubChem BioAssay AID623970 (The Scripps Research Institute Molecular Screening Center, 2012) are IC50 values, retold here.

Structures are written as SMILES. “And” between values parts separate entries of the source, which are not always exact repeats. Equal values may be shown once. The source made the active and inactive calls. No stated cut-off is given here; in the data, active means IC50 below about 90 µM; inactive means the rest.

The assay can be described thus: compound-DNA interaction, SYBR readout – biochemical, fluorescence, artefact control for HCV NS3 helicase inhibitor project, late-stage follow-up (AID 623970). To be noted: DNA binding, SYBR dye displacement fluorescence.
Consider `Cc1ccc2nc(-c3ccc4nc(-c5ccc(NC(=O)c6ccc(NC(=O)OCC7c8ccccc8-c8ccccc87)cc6)cc5)sc4c3)sc2c1S(=O)(=O)O`, for which the IC50 is 6 µM (active).

As to `Cc1ccc2nc(-c3ccc(NC(=O)c4ccc(NC(=O)c5ccc(NC(=O)OCC6c7ccccc7-c7ccccc76)cc5)cc4)cc3)sc2c1S(=O)(=O)O`, the IC50 was > 100 µM (inactive).

Consider `COc1ccc(C(=O)Nc2ccc(-c3nc4ccc(-c5nc6ccc(C)c(S(=O)(=O)O)c6s5)cc4s3)cc2)cc1`, for which the IC50 is > 100 µM (inactive).

On to `Cc1ccc2nc(-c3ccc4nc(-c5ccc6nc(-c7ccc8nc(-c9ccc(N)cc9)sc8c7)sc6c5)sc4c3)sc2c1S(=O)(=O)O`, for which the IC50 is 14 µM (active).

For `Cc1ccc2nc(-c3ccc4nc(-c5ccc(NC(=O)c6ccccc6C(F)(F)F)cc5)sc4c3)sc2c1S(=O)(=O)O`, the IC50 was > 100 µM (inactive).

Take `Cc1cc2sc(-c3ccc4nc(-c5ccc(N)cc5)sc4c3)nc2cc1S(=O)(=O)O`: the IC50 is 32 µM (active).

As to `Cc1ccc(NC(=O)Nc2ccc(-c3nc4ccc(-c5nc6ccc(C)c(S(=O)(=O)O)c6s5)cc4s3)cc2)cc1`, the IC50 is 18 µM (active).

In the case of `COc1ccc(S(=O)(=O)Nc2ccc(-c3nc4ccc(-c5nc6ccc(C)c(S(=O)(=O)O)c6s5)cc4s3)cc2)cc1`, the IC50 was 42 µM (active).

Turning to `Cc1ccc2nc(-c3ccc4nc(-c5ccc(NC(=O)c6cc(C(F)(F)F)ccc6F)cc5)sc4c3)sc2c1S(=O)(=O)O`, the IC50 is > 100 µM (inactive).

As for `Cc1ccc2nc(-c3ccc(NC(=O)c4ccc(C(F)(F)F)cc4)cc3)sc2c1S(=O)(=O)O`, the IC50 was > 100 µM (inactive).

As to `Cc1ccc2nc(-c3ccc4nc(-c5ccc(NC(=O)c6cc(C(F)(F)F)cc(C(F)(F)F)c6)cc5)sc4c3)sc2c1S(=O)(=O)O`, the IC50 was 86 µM (active).

Turning to `Cc1ccc2nc(-c3ccc(NC(=O)c4ccc(NC(=O)c5ccccc5)cc4)cc3)sc2c1S(=O)(=O)O`, the IC50 was > 100 µM (inactive).

On to `Cc1ccc2nc(-c3ccc4nc(-c5ccc(NC(=O)c6ccccc6)cc5)sc4c3)sc2c1S(=O)(=O)O`, for which the IC50 is > 100 µM (inactive).

Take `Cc1ccc2nc(-c3ccc4nc(-c5ccc(NC(=O)c6ccc7ccccc7c6)cc5)sc4c3)sc2c1S(=O)(=O)O`: the IC50 was 36 µM (active) and 25 µM (active).

Take `Cc1ccc(C(=O)Nc2ccc(-c3nc4ccc(-c5nc6ccc(C)c(S(=O)(=O)O)c6s5)cc4s3)cc2)cc1`: the IC50 was > 100 µM (inactive).

As for `Cc1ccc2nc(-c3ccc4nc(-c5ccc(NC(=O)c6cc(F)ccc6C(F)(F)F)cc5)sc4c3)sc2c1S(=O)(=O)O`, the IC50 is > 100 µM (inactive).

`Cc1ccc2nc(-c3ccc4nc(-c5ccc(NCc6ccccc6)cc5)sc4c3)sc2c1S(=O)(=O)O`: the IC50 was 27 µM (active).

With `Cc1ccc2nc(-c3ccc4nc(-c5ccc(NC(=O)c6ccc(C(F)(F)F)c(F)c6)cc5)sc4c3)sc2c1S(=O)(=O)O`, the IC50 is 28 µM (active).

Regarding `Cc1ccc2nc(-c3ccc4nc(-c5ccc(NC(=O)c6ccc7nc(-c8ccc(N)cc8)sc7c6)cc5)sc4c3)sc2c1S(=O)(=O)O`, the IC50 is 68 µM (active).

Consider `Cc1ccc2nc(-c3ccc4nc(-c5ccc(NC(=O)Nc6ccccc6)cc5)sc4c3)sc2c1S(=O)(=O)O`, for which the IC50 is > 100 µM (inactive).

For `Cc1ccc2nc(-c3ccc4nc(-c5ccc(NS(=O)(=O)c6ccc(C(F)(F)F)cc6)cc5)sc4c3)sc2c1S(=O)(=O)O`, the IC50 is 82 µM (active).

Regarding `Cc1ccc2nc(-c3ccc(NC(=O)c4ccc(N)cc4)cc3)sc2c1S(=O)(=O)O`, the IC50 is > 100 µM (inactive).

On to `Cc1ccc2nc(-c3ccc4nc(-c5ccc(NC(=O)c6ccc(N)cc6)cc5)sc4c3)sc2c1S(=O)(=O)O`, for which the half-inhibitory concentration (IC50) was 55 µM (active).

Regarding `Cc1ccc2nc(-c3ccc4nc(-c5ccc(NC(=O)c6cccnc6)cc5)sc4c3)sc2c1S(=O)(=O)O`, the IC50 is > 100 µM (inactive).

For `Cc1ccc2nc(-c3ccc4nc(-c5ccc(NC(=O)c6cccc(C(F)(F)F)c6)cc5)sc4c3)sc2c1S(=O)(=O)O`, the IC50 is > 100 µM (inactive).

Consider `Cc1ccc2nc(-c3ccc4nc(-c5ccc6nc(-c7ccc(N)cc7)sc6c5)sc4c3)sc2c1S(=O)(=O)O` (tested in a mixture with another compound), for which the IC50 was 43 µM (active).

With `Cc1ccc2nc(-c3ccc(NC(=O)c4ccc(NC(=O)c5ccc(C(F)(F)F)cc5)cc4)cc3)sc2c1S(=O)(=O)O`, the IC50 was > 100 µM (inactive).
